Laboratory results published in PubChem BioAssay (NCATS).
Records with an inconclusive call do not appear. Entries that show only a call come without a potency. A structure can be active in one record and inactive in another. The source made the active and inactive calls. The call rests on the fitted dose curve; in most records, active means well fitted curve in the direction sought with a large enough effect; inconclusive means small, poorly fitted or top-dose-only effect, or another doubt; inactive means no such curve, though single readings can be large; an effect the other way counts as inactive or inconclusive.

Tests used:
[1] = test system: Zika virus NS2B-NS3 protease (linked construct); experiment: Primary screen NINDS Rhodamine qHTS for Zika virus inhibitors (AID 1347160); further: nearly all actives have a fitted effect of over 55% in size
In short: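 Kinetic fluorescence (Ex 480 nm, Em 540 nm) over 15 min with 1.5 microM Rhodamine110 peptide and 25 nM linked protease.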

[2] = biological target: Calcium and integrin-binding protein 1 (Homo sapiens) (UniProt Q99828); experiment: Primary qHTS for Identification of Calcium Integrin Binding Protein 1 (CIB1) Competitor (AID 1508620);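 further: GST tagged CIB1 binding a fluorescein labelled alphaIIb integrin peptide tracer; top concentration of the series differs between compounds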
In short: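 Fluorescence polarization competition: CIB1-GST (1 uM final) preincubated with compound 15 min at room temperature, then FITC-labeled alphaIIb peptide (100 nM final) added for another 15 min. Polarization read at Ex 480/Em 540.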

[3] = Primary qHTS for inhibitors of nuclear receptor binding SET domain protein 2 (NSD2) in an isogenic RCH-ACV NSD2 p.E1099K mutant (9B) (AID 1645876); further: nearly all actives have a fitted effect of over 70% in size; further: potency means the concentration at half of the fitted maximal effect
[4] = biological target: Phospholipid hydroperoxide glutathione peroxidase GPX4 (Homo sapiens) (UniProt P36969); experiment: Primary qHTS Assay for Inhibitors of Recombinant Selenoprotein Glutathione Peroxidase 4 (GPX4) (AID 1845192); settings: outcome: dose series up to 50 µM unless noted; further: nearly all actives have a fitted effect of over 65% in size
In short: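 GR-coupled readout: 100 nM GR, 1 mM GSH, 0.5 mM NADPH; NADPH fluorescence (ex 340/em 450 nm) read at t=0 and after 15 min RT. GPX4 200 nM, preincubated 30 min with compound; substrate 0.5 mM CHP.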

[5] = biological target: Luciferin 4-monooxygenase (Photinus pyralis) (UniProt P08659); experiment: Primary firefly luciferase (FLuc) qHTS assay for identification of artifact compounds. (AID 1845220); further: nearly all actives have a fitted effect of over 60% in size
In short: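 In this counter-screen for luciferase artifacts, test compounds met substrate (10 uM each luciferin and ATP) before 10 nM enzyme started the reaction. Light output was measured 5 min later.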

[6] = test system: Nanoluciferase (engineered Oplophorus gracilirostris luciferase); experiment: Primary Nanoluciferase (NLuc) qHTS assay for identification of artifact compounds. (AID 1845222);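 further: NLuc secreted into diluted conditioned medium of S16 cells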
In short: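 Using secreted nanoluciferase in S16 culture medium (0.22 um filtered, 1:55 dilution), compounds were preincubated 15 min at RT. Signal was generated with Nano-Glo reagent (1:100) over 5 min.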

C33A = experiment: Primary qHTS to identify gynecologic anti-cancer compounds using libraries of approved drugs and bioactive compounds (AID 1345084); settings: Gynecologic cancer cell panel viability, ATPlite luminescence, 48 h; series mostly up to 57.5 µM; further: nearly all actives have a fitted effect of over 55% in size; further: potency means the concentration at half of the fitted maximal effect
In short: (§1)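 48 h compound exposure at 37 C, 5% CO2; five-point qHTS. ATPlite luminescence readout of cell ATP.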

CASKI = experiment: as above; settings: Gynecologic cancer cell panel viability, ATPlite luminescence, 48 h; series mostly up to 57.5 µM
In short: as §1

HeLa = experiment: as above; settings: Gynecologic cancer cell panel viability, ATPlite luminescence, 48 h; series mostly up to 57.5 µM
In short: as §1

Hek293T = experiment: as above; settings: Gynecologic cancer cell panel viability, ATPlite luminescence, 48 h, control line for the selectivity index; series mostly up to 57.5 µM
In short: as §1

OV90 = experiment: as above; settings: Gynecologic cancer cell panel viability, ATPlite luminescence, 48 h; series mostly up to 57.5 µM
In short: as §1

Tov-21-G = experiment: as above; settings: Gynecologic cancer cell panel viability, ATPlite luminescence, 48 h; series mostly up to 57.5 µM
In short: as §1

Tov112D = experiment: as above; settings: Gynecologic cancer cell panel viability, ATPlite luminescence, 48 h; series mostly up to 57.5 µM
In short: as §1

[7] = test system: Zika virus NS2B-NS3 protease (unlinked complex); experiment: Primary screen GU Rhodamine qHTS for Zika virus inhibitors: Unlinked NS2B-NS3 protease assay (AID 1347159); further: nearly all actives have a fitted effect of over 60% in size
In short: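 A qHTS format was used, with compound concentrations ranging up to 114 microM. Each compound was preincubated with 25 nM NS2B-NS3 protease, and the substrate was then added at 1.5 microM. Curves were fitted with a 4-parameter Hill model.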

[8] = Primary qHTS for inhibitors of nuclear receptor binding SET domain protein 2 (NSD2) in an RCH-ACV wild type WT cells (2C) (AID 1645877); further: potency means the concentration at half of the fitted maximal effect; nearly all actives have a fitted effect of over 70% in size
[9] = biological target: Glutathione peroxidase 1 (Homo sapiens) (UniProt P07203); experiment: Primary qHTS Assay for Inhibitors of Recombinant Selenoprotein Glutathione Peroxidase 1 (GPX1) (AID 1845191); further: nearly all actives have a fitted effect of over 65% in size
In short: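 Recombinant GPX1 (10 nM final) was preincubated with compound for 30 min at room temperature, then reacted with 1 mM GSH, 0.5 mM CHP, 0.5 mM NADPH and 100 nM glutathione reductase; NADPH fluorescence (340/450 nm) was read at 0 and 15 min.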

[10] = Primary fluorescence-based thiol-reactive (MSTI) qHTS assay for identification of artifact compounds. (AID 1845221);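 further: thiol-reactive compounds lower the probe fluorescence signal; nearly all actives have a fitted effect of over 65% in size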
In short: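 First, 4 uM MSTI in 2% DMSO/PBS pH 7.4 was dispensed; next, compounds were added; then plates sat 1 h at room temperature without light. Finally, emission at 598 nm was recorded.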

Es-2 = experiment: Primary qHTS to identify gynecologic anti-cancer compounds using libraries of approved drugs and bioactive compounds (AID 1345084); settings: Gynecologic cancer cell panel viability, ATPlite luminescence, 48 h; series mostly up to 57.5 µM; further: nearly all actives have a fitted effect of over 55% in size; further: potency means the concentration at half of the fitted maximal effect
In short: as §1

JEG-3 = experiment: as above; settings: Gynecologic cancer cell panel viability, ATPlite luminescence, 48 h; series mostly up to 57.5 µM
In short: as §1

PA-1 = experiment: as above; settings: Gynecologic cancer cell panel viability, ATPlite luminescence, 48 h; series mostly up to 57.5 µM
In short: as §1

Glutathione peroxidase 1 (Homo sapiens), sequence (P07203 whole entry, looked up): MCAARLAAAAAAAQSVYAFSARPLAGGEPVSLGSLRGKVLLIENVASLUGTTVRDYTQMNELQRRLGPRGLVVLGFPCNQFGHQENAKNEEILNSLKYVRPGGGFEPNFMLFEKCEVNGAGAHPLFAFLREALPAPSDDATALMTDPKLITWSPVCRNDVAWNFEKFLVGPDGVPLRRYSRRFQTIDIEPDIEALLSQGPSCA
Phospholipid hydroperoxide glutathione peroxidase GPX4 (Homo sapiens), sequence (P36969 whole entry, looked up): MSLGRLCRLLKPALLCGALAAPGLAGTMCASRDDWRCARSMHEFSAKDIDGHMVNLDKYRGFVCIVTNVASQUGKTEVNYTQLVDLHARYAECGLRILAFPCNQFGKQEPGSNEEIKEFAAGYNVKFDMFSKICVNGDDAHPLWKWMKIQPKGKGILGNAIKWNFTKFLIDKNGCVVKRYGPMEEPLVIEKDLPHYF
Calcium and integrin-binding protein 1 (Homo sapiens), sequence (Q99828 whole entry, looked up): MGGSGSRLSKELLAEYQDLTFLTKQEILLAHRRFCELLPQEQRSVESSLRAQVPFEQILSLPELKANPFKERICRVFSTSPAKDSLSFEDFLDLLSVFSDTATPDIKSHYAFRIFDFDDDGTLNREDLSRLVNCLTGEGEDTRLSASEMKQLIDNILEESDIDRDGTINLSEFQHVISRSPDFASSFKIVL

Compound	Potency [1]	outcome [2]	Potency [3]	Potency [4]	Potency [5]	Potency [6]	Potency (C33A)	Potency (CASKI)	Potency (HeLa)	Potency (Hek293T)	Potency (OV90)	Potency (Tov-21-G)	Potency (Tov112D)	Potency [7]	Potency [8]	Potency [9]	Potency [10]	Potency (Es-2)	Potency (JEG-3)	Potency (PA-1)
OCC(Cc1ccccc1)Nc1nc(Oc2ccc3c(c2)CCC3)nc2c1ncn2Cc1ccc(-c2ccccc2)cc1 (stereo not drawn)	inactive	inactive	16.3 µM (active)	inactive	inactive	inactive	inactive	inactive	inactive	inactive	inactive	inactive	inactive	–	–	–	–	–	–	–
COc1cc(-c2cc(-c3ccc(N4CCNCC4)cc3)cnc2C)cc(OC)c1OC	inactive	inactive	9.34 µM (active)	inactive	inactive	inactive	inactive	inactive	inactive	inactive	–	inactive	inactive	inactive	7.42 µM (active)	inactive	inactive	inactive	inactive	inactive
Cn1cc(-c2cnc3ccc4ccc(CS(=O)(=O)NCc5ccccn5)cc4c(=O)c3c2)cn1	inactive	–	20.9 µM (active)	inactive	inactive	inactive	inactive	inactive	inactive	inactive	inactive	inactive	–	inactive	23 µM (active)	inactive	inactive	inactive	inactive	inactive
CCS(=O)(=O)N(Cc1cccnc1)c1cccc(-c2ccc(C#N)cc2)c1	inactive	inactive	16.3 µM (active)	–	inactive	inactive	inactive	inactive	inactive	inactive	–	–	inactive	inactive	20.5 µM (active)	inactive	inactive	inactive	inactive	inactive
CC1CCCC(SCC(O)C(=O)O)CC(=O)c2c(O)cc(O)cc2CC(=O)O1 (stereo not drawn)	inactive	inactive	6.32 µM (active)	inactive	inactive	inactive	–	–	inactive	–	inactive	inactive	–	–	3.55 µM (active)	inactive	–	–	inactive	–
CC(C)[C@@H](C)/C=C/[C@@H](C)[C@H]1CC[C@H]2C3=CC=C4C[C@@H](O)CC[C@]4(C)C3=CC[C@]12C	inactive	inactive	–	inactive	inactive	inactive	inactive	inactive	inactive	inactive	inactive	inactive	inactive	–	–	inactive	inactive	inactive	inactive	inactive
Cc1cc2nc(NCCCO)n(CC(=O)c3cc(C(C)(C)C)c(O)c(C(C)(C)C)c3)c2cc1C	inactive	inactive	8.17 µM (active)	inactive	inactive	inactive	–	inactive	inactive	inactive	inactive	inactive	inactive	inactive	–	inactive	–	inactive	inactive	inactive
CC(C)CCC[C@@H](C)[C@H]1CC[C@H]2[C@@H]3CC=C4C[C@@H](OC(=O)NCCN(C)C)CC[C@]4(C)[C@H]3CC[C@]12C	inactive	inactive	–	inactive	inactive	inactive	inactive	–	inactive	inactive	inactive	inactive	inactive	inactive	–	–	inactive	inactive	inactive	inactive
C=CC(=O)Nc1cc(Nc2nccc(-c3cn(C)c4ccccc34)n2)c(OC)cc1N(C)CCN(C)C	inactive	inactive	3.32 µM (active)	inactive	inactive	inactive	–	14.1 µM (active)	–	–	–	–	–	inactive	2.95 µM (active)	inactive	–	–	–	25.1 µM (active)
C=C(C)C(=O)OC1[C@@H]2C(=C)C(=O)O[C@@H]2C[C@@H](C)[C@@H]2C=CC(=O)[C@@]12C (stereo partly drawn)	inactive	inactive	–	inactive	inactive	inactive	inactive	inactive	inactive	–	inactive	–	inactive	inactive	–	inactive	inactive	inactive	inactive	–
Cc1nc2ccc(C(=O)N3CCC4(CC3)CC(=O)c3c(cnn3C(C)C)C4)cc2[nH]1	–	inactive	–	inactive	–	–	–	–	–	–	–	–	–	–	–	inactive	–	–	–	–
CNCc1ccc(C)c(NC(=O)c2ccc(Nc3nc(-c4ccccc4)c4ccccc4n3)cc2)c1	inactive	inactive	7.42 µM (active)	inactive	inactive	inactive	inactive	inactive	inactive	inactive	inactive	inactive	inactive	inactive	7.42 µM (active)	inactive	inactive	inactive	inactive	–
CCCCn1c(-c2ccccc2)nc(-c2ccccc2)c1CN(Cc1ccc2c(c1)OCO2)Cc1ccc2c(c1)OCO2	inactive	inactive	–	inactive	inactive	inactive	inactive	–	inactive	inactive	inactive	inactive	inactive	inactive	18.3 µM (active)	inactive	–	inactive	inactive	inactive
Nc1ncnc2c1ncn2[C@@H]1O[C@H](CO)C[C@H]1O	inactive	inactive	10.3 µM (active) and inactive	inactive	inactive	inactive	inactive	inactive	–	–	inactive	–	inactive	inactive	5.78 µM (active)	inactive	–	–	inactive	–
